In PubChem BioAssay (NCATS):
“And” between values parts separate entries of the source, which are not always exact repeats. Equal values may be shown once. Results filed as inconclusive are left out. The source made the active and inactive calls. Unless noted, calls follow the shape of the dose curve; as a rule, active = well fitted curve in the direction sought with a large enough effect; inconclusive = small, poorly fitted or top-dose-only effect, or another doubt; inactive = no such curve, though single readings can be large; an effect the other way counts as inactive or inconclusive.

Experiments:
[1] = biological target: D(1A) dopamine receptor (Homo sapiens) (UniProt P21728); experiment: HTS Assay for Allosteric Agonists of the Human D1 Dopamine Receptor: Primary Screen for Potentiators (AID 488982); also: 0% is about no effect
Outline: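 Tetracycline-induced HEK293 Trex D1 cells with forced coupling to calcium, loaded with no-wash calcium dye; kinetic fluorescence read 180 s after compound addition for agonism, then a further 180 s after an EC20 dopamine challenge for potentiation.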

[2] = biological target: D(1A) dopamine receptor (Homo sapiens) (UniProt P21728); experiment: HTS Assay for Allosteric Agonists of the Human D1 Dopamine Receptor: Primary Screen for Antagonists (AID 488983);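 also: calcium flux response to an EC80 dopamine challenge measured with no-wash dye; % is scaled to controls: 0 for no effect and ±100 for the full control effect; nearly all actives have a fitted effect of over 65% in size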
Outline: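 Screening of inducible HEK293 T-REx D1 cells: compound first, EC80 dopamine 180 s later, each phase read kinetically for calcium over 180 s.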

[3] = Validation screen for small molecules that induce genotoxicity in human embryonic kidney (HEK293T) cells expressing luciferase-tagged ELG1 (AID 493106); also: potency is read from the fitted curve at half-maximal effect
Outline: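 Reporter-gene quantitative HTS in HEK293T cells carrying luciferase-tagged ELG1, whose level climbs under genotoxic stress. Compound exposure lasts 16 hr at 37 °C before luciferase detection.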

[4] = biological target: Phosphoglycerate kinase, glycosomal (Trypanosoma brucei brucei) (UniProt P07378); experiment: qHTS Validation Assay to Find Inhibitors of Phosphoglycerate Kinase (AID 504547);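 also: control wells lack PGK and mark full inhibition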
Sequence of Phosphoglycerate kinase, glycosomal (Trypanosoma brucei brucei) (P07378 whole entry, looked up): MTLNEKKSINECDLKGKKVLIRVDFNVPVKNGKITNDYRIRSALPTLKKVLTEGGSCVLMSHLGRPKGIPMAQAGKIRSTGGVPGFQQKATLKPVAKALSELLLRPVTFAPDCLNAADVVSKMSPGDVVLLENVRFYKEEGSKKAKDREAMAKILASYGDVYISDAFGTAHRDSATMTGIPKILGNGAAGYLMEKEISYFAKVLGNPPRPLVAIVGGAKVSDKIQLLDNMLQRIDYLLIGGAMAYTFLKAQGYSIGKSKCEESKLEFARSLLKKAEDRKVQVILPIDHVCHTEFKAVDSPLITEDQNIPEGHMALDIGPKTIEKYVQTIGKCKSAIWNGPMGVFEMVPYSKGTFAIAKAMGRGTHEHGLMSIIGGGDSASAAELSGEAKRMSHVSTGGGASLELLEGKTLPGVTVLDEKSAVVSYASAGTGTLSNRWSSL
Outline: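 PGK activity was coupled to GAPDH (100nM final), which generates the unstable substrate 1,3-bisphosphoglycerate in-well. Reactions ran 60 minutes at room temperature in 100mM TEA pH 7.6, 5mM MgCl2, 0.01% Tween-20, then Kinase-Glo Plus luminescence was read.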

[5] = biological target: phosphoglycerate mutase (Leishmania major) (UniProt Q4Q090); experiment: qHTS Validation Assay to Find Inhibitors of Phosphoglycerate Mutase (AID 504548); also: series mostly up to about 58 µM; % is scaled to controls: 0 for no effect and ±100 for the full control effect
Outline: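 Lm PGAM at 1.25 nM final with substrate in 100 mM TEA pH 7.6, 5 mM MgCl2, 0.01% Tween-20; 45 min at room temperature. Kinase-GloPlus added, 10 min, end-point luminescence read.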

[6] = biological target: Glutaminase kidney isoform, mitochondrial (Homo sapiens) (UniProt O94925); experiment: qHTS for Inhibitors of Glutaminase (GLS): LOPAC Validation (AID 624146); also: nearly all actives have a fitted effect of over 60% in size; also: potency is read from the fitted curve at half-maximal effect
Sequence of Glutaminase kidney isoform, mitochondrial (Homo sapiens) (O94925 whole entry, looked up, canonical isoform): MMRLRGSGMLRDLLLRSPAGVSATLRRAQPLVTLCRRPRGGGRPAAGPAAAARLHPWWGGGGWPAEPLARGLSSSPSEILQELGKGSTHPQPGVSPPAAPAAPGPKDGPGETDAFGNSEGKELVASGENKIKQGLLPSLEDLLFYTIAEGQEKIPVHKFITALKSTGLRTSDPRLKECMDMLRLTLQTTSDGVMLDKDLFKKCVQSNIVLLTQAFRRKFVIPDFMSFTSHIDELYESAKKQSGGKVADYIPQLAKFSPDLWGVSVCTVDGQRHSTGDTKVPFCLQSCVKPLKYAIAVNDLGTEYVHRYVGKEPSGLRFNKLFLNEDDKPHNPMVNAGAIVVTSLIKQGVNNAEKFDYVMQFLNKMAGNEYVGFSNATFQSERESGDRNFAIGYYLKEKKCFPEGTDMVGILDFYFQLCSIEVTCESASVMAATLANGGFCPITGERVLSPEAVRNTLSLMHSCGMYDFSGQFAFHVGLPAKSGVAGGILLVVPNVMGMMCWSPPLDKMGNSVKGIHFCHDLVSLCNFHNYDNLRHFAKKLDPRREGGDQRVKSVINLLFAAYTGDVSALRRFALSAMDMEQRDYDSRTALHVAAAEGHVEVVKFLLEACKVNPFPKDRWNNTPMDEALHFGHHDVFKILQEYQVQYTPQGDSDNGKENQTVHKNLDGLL
Outline: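 Two-point fluorescence kinetic (t0, 30 min RT) for hKGA; glutamate detected via glutamate oxidase–HRP–Amplex Red. Substrate: 1 mM L-glutamine solution; buffer 45 mM KH2PO4, pH 8.2.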

[7] = qHTS of Trypanosoma Brucei Inhibitors: LOPAC Validation (AID 624147); also: 0% is about no effect
Outline: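 Readout: single end-point luminescence (Kinase-Glo Plus, 10 min). Reaction conditions were TbPYK/substrate plus 130 uM ADP, 45 min at RT, pH 7.2 TEA buffer. No-enzyme wells served as controls, and data were normalized before concentration-response fitting.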

[8] = biological target: Arylsulfatase A (Homo sapiens) (UniProt P15289); experiment: qHTS screen for enhancers of Arylsulfatase A (ASA1): LOPAC Validation Assay (AID 720538); also: potency is read from the fitted curve at half-maximal effect
Sequence of Arylsulfatase A (Homo sapiens) (P15289 whole entry, looked up): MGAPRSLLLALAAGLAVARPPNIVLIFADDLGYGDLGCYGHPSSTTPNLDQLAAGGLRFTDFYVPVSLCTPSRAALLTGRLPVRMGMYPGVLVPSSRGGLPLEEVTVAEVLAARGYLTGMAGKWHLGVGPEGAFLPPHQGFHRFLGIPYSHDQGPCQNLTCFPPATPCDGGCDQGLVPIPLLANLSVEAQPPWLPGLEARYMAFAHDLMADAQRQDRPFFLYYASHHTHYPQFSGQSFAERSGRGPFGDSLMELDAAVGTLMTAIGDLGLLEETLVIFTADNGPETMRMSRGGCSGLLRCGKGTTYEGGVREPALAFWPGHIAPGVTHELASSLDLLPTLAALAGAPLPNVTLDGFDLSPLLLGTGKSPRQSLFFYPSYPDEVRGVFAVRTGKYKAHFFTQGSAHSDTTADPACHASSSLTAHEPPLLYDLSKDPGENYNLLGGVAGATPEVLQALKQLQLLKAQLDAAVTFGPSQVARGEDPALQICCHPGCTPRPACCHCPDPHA
Outline: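 First, ASA-I179S fibroblasts from an MLD patient adhered for 6 hrs. Next, compounds were added for 48h. Then pNCS substrate (0.5mM final) with lysis buffer reacted 14h at room temperature before NaOH stop and fluorescence measurement.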

[9] = qHTS for compounds that reverse cellular toxicity of Amyloid beta (A-beta) peptide in yeast: LOPAC Validation Assay (AID 720559);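 also: plate controls were DMSO for no effect and equimolar ferric chloride plus clioquinol rescue for full effect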
Outline: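 Activity is expressed relative to DMSO and an equimolar ferric chloride/clioquinol mix. Compounds were pinned into medium with A-beta-expressing yeast, grown 48 hr at 30 C, then read by absorbance at 600 nm.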

[10] = qHTS for Activators of Parkin Expression: LOPAC Validation Assay (NLuc Reporter) (AID 720572;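 also: 0% = DMSO and 100% = positive control compound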)
Outline: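 Neuronal cells with a Parkin promoter-driven FLuc/NLuc coincidence reporter were treated 24 h at 37 C in 7-point dose response (LOPAC). NLuc luminescence read after FLuc; signals normalized to DMSO and positive control (100%).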

[11] = qHTS for Activators of Parkin Expression: LOPAC Validation Assay (FLuc Reporter) (AID 720573; also: potency is read from the fitted curve at half-maximal effect)
Outline: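 A neuronal cell line harbouring FLuc and NLuc reporters behind the Parkin promoter was exposed to compounds for 24 h. Firefly luciferase signal, measured after 10 min with detection reagent, was scaled to DMSO and positive-control wells.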

[12] = biological target: Atrial natriuretic peptide receptor 1 (Homo sapiens) (UniProt P16066); experiment: Natriuretic polypeptide receptor (hNpr1) antagonism - Pilot screen (AID 1347049; calls by dose curve;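 also: agonist-evoked cGMP luminescence read 20 min after hNppA addition; series mostly up to about 58 µM; % is scaled to controls: 0 for no effect and ±100 for the full control effect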)
Sequence of Atrial natriuretic peptide receptor 1 (Homo sapiens) (P16066 whole entry, looked up): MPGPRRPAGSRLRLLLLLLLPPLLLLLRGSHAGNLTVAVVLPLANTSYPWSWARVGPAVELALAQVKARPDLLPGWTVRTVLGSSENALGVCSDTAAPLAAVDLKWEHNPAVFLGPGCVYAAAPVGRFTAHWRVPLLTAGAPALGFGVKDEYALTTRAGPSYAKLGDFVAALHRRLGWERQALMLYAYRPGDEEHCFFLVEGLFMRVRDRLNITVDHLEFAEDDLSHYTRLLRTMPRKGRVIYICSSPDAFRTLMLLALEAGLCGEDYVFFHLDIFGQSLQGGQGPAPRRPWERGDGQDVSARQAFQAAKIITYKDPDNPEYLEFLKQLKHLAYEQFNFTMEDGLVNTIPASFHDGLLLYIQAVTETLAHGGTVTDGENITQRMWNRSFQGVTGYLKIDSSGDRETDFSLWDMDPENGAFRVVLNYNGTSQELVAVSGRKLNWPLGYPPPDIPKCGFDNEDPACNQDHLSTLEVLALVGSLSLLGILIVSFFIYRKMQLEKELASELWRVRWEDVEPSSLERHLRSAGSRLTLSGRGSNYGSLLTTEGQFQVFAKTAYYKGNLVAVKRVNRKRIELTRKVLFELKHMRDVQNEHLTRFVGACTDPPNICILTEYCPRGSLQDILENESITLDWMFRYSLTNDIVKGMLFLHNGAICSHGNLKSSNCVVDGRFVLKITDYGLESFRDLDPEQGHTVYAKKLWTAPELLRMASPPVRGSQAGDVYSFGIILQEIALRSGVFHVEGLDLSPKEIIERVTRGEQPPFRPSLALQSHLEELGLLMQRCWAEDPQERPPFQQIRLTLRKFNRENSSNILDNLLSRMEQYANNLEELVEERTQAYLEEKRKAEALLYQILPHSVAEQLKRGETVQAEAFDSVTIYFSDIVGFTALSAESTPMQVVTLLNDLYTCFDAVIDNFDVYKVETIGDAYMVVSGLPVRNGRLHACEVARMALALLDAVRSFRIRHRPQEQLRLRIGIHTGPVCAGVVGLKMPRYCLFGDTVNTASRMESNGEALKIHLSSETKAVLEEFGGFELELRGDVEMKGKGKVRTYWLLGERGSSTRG
Outline: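 HEK293 cells expressing hNpr1 and GloSensor cGMP luciferase, 1500/well, loaded with 2% GloSensor reagent 2 h, compound 30 min at room temperature; luminescence read before and 20 min after 0.1 nM hNppA stimulation.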

[13] = biological target: Atrial natriuretic peptide receptor 2 (Homo sapiens) (UniProt P20594); experiment: Natriuretic polypeptide receptor (hNpr2) antagonism - Pilot subtype selectivity assay (AID 1347050; calls by dose curve; also: % is scaled to controls: 0 for no effect and ±100 for the full control effect)
Outline: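 HEK293 cells expressing hNpr2 and a GloSensor cGMP luciferase sensor, 1500/well, preloaded 2 h with 2% GloSensor reagent, compound 30 min, then 1 nM hNppC for 20 min. Antagonism from luminescence after versus baseline pre-read; LOPAC in 1:5 titrations.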

[14] = biological target: Tyrosine-protein phosphatase non-receptor type substrate 1 (Homo sapiens) + Leukocyte surface antigen CD47 (Homo sapiens) (UniProt P78324+Q08722); experiment: CD47-SIRPalpha protein protein interaction - HTRF assay qHTS validation (AID 1347058; active = well fitted curve in the direction sought with a large enough effect in the signal ratio, not every such curve was filed as active; the % refers to the signal ratio;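 also: recombinant soluble extracellular CD47 with His tag and biotinylated SIRPalpha domains; series mostly up to about 38 µM; 0% is about no effect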)
Sequence of Tyrosine-protein phosphatase non-receptor type substrate 1 (Homo sapiens) + Leukocyte surface antigen CD47 (Homo sapiens) (P78324 whole entry, looked up, the tested form may be a part): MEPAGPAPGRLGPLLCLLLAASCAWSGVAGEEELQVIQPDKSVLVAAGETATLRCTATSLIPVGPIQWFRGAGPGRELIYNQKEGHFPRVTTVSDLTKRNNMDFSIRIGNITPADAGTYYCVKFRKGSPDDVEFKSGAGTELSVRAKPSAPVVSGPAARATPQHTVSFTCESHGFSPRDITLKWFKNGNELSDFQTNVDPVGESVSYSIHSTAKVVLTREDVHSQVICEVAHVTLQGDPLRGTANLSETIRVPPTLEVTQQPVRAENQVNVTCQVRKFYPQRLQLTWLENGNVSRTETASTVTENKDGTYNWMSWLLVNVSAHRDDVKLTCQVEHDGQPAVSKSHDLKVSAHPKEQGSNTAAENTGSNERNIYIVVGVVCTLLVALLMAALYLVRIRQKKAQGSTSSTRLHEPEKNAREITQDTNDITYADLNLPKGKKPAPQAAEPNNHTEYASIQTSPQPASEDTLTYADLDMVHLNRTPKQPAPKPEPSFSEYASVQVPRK
Sequence of Tyrosine-protein phosphatase non-receptor type substrate 1 (Homo sapiens) + Leukocyte surface antigen CD47 (Homo sapiens) (Q08722 whole entry, looked up, the tested form may be a part): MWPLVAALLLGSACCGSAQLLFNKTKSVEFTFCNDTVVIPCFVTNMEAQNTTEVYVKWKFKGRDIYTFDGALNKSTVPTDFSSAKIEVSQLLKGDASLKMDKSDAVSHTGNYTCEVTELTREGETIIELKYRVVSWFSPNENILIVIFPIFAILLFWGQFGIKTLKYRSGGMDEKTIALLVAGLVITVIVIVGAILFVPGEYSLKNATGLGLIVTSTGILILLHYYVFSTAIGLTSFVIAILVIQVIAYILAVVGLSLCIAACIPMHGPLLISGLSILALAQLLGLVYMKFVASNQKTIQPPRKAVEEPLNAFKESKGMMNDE
Outline: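 TR-FRET read (Ch1/Ch2 ratio) of soluble extracellular CD47 and Avi-biotinylated SIRPalpha domains in PBS pH 7.4 with 0.05% IGEPAL; 7-point compound titration. Sequential 30 min room-temperature steps; non-biotinylated SIRPalpha as control inhibitor.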

[15] = biological target: Lysine-specific demethylase 5B (Homo sapiens) (UniProt Q9UGL1); experiment: Optimization screen for KDM5B Histone Demethylases FDH coupled qHTS against the LOPAC library (AID 1347166); also: 0% is about no effect
Sequence of Lysine-specific demethylase 5B (Homo sapiens) (Q9UGL1 whole entry, looked up): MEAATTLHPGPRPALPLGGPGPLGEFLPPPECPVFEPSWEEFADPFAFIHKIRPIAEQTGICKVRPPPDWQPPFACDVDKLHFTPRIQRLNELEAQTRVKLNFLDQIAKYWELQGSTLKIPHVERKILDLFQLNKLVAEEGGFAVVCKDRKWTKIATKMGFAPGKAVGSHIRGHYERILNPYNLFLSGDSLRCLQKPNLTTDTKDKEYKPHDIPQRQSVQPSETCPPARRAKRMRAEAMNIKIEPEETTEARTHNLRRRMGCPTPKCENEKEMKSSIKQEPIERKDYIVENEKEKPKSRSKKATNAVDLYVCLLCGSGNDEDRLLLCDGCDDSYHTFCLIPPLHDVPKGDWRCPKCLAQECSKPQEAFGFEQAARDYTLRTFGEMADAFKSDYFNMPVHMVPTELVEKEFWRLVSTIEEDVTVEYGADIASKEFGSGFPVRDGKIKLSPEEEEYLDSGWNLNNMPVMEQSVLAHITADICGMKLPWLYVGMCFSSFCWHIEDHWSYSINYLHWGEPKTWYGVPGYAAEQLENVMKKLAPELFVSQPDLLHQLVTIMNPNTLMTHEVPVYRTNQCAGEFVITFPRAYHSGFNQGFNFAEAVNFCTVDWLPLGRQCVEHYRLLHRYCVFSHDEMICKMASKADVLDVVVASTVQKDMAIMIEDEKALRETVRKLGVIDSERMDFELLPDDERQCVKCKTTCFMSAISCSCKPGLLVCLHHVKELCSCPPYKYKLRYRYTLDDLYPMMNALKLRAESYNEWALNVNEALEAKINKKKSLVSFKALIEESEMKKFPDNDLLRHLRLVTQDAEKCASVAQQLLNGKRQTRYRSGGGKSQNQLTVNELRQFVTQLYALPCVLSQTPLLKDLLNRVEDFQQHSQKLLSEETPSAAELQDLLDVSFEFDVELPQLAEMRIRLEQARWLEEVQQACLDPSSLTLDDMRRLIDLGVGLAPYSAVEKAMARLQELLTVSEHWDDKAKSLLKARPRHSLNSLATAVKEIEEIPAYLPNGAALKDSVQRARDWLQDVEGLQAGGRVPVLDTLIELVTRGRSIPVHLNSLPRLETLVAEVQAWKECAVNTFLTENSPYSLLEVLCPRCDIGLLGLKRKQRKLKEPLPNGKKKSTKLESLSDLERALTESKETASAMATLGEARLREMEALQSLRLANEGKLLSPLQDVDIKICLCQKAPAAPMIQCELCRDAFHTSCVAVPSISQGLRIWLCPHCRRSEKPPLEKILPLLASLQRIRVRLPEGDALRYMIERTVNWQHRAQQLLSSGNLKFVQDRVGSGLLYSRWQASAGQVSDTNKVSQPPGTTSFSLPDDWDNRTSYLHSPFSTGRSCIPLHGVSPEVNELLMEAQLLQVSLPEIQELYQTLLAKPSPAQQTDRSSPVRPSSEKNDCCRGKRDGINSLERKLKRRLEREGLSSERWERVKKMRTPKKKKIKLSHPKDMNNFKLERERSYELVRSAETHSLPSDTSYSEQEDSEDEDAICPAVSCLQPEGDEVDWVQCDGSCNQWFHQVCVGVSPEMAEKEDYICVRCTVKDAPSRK
Outline: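 KDM5BDeltaAP (200nM final) preincubated 10 min with compound, then 12.5uM H3K4Me3, 25uM a-ketoglutarate, ascorbate, Fe(II), NAD+ and FDH added; 50mM HEPES pH 7.5, 0.01% Tween-20. NADH fluorescence (340/450 nm) change over 30 min, room temperature.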

[16] = qHTS to identify inhibitors of the type 1 interferon - major histocompatibility complex class I in skeletal muscle: primary screen against the NCATS LOPAC collection (AID 1347405);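 also: lytic HiBiT luminescence reporting HLA-B protein level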; also: potency is read from the fitted curve at half-maximal effect
Outline: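 Cells: C25cl48 human myoblasts, HiBiT-tagged HLA-B*08:01, stimulated with IFN-beta 4.0 ng/ml. Compounds are titrated 1:4.3 over 7 points from 46 uM final and incubated 24 hrs; endogenous MHC class I is quantified by HiBiT lytic luminescence.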

[17] = qHTS drug screen for cell cycle checkpoint inhibitors in PARPi-resistant BRCA-mutant ovarian cancer cell lines. (AID 1963452; calls by dose curve); details: PEO1/OlaR viability, CellTiter-Glo luminescence, 96 h, stronger effect = lower value
Outline: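 PEO1, PEO4 and PEO1/OlaR ovarian cancer cells, 600 per well, exposed 96 h at 37C to a dilution series. Viability read by CellTiter-Glo luminescence, normalized to DMSO and empty wells; activity summarized as Z-AUC.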

[18] = biological target: M-phase phosphoprotein 8 (Homo sapiens) (UniProt Q99549); experiment: qHTS Validation Assay for Inhibitors for MPP8 Chromodomain Interactions with Methylated Histone Tails (AID 488949); also: nearly all actives have a fitted effect of over 55% in size; also: potency is read from the fitted curve at half-maximal effect
Outline: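 Disruption of the preformed MPP8–trimethyl-H3K9 peptide complex (both 50 nM, 30 min, RT) is measured after 30 min compound exposure, using AlphaScreen proximity beads; aurintricarboxylic acid titration serves as plate control.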

[19] = biological target: Ubiquitin carboxyl-terminal hydrolase 1 (Homo sapiens) (UniProt O94782); experiment: Inhibitors of USP1/UAF1: Pilot qHTS (AID 504865);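 also: rhodamine fluorescence freed from ubiquitin-rhodamine substrate followed over time; top concentration of the series differs between compounds; % is scaled to controls: 0 for no effect and ±100 for the full control effect; nearly all actives have a fitted effect of over 35% in size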
Outline: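 Kinetic fluorescence assay: 1nM USP1/UAF1, 15 min compound preincubation, then 150nM Ub-Rho; 480/540 nm.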

[20] = qHTS Assay for Identifying Gametocytocidal Compounds (AID 743244); also: potency is read from the fitted curve at half-maximal effect;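 as to max response: % is scaled to controls: 0 for no effect and ±100 for the full control effect; actives lower the fluorescent signal which means gametocytes are killed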; details: P. falciparum 3D7 stage III-V gametocytes, alamarBlue, 72 h; max response: stronger effect = lower value
Outline: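 A resazurin-based viability read-out was applied to mature P. falciparum gametocytes: 72 h compound treatment, then 24 h dye incubation, with falling fluorescence signalling gametocytocidal effect.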

[21] = measured here: PEO1 parental Z-AUC

CC[N+](CC)(CC)CC
inactive: outcome [1] | outcome [2] | Potency [3] | Potency [4] | outcome [5] | Potency [6] | outcome [7] | Potency [8] | outcome [9] | outcome [10] | Potency [11] | Potency [12] | Potency [13] | outcome [14] | outcome [15] | Potency [16]

CN[C@@H]1C[C@H]2O[C@@](C)([C@@H]1OC)n1c3ccccc3c3c4c(c5c6ccccc6n2c5c31)C(=O)N[C@H]4O
-0.638: Z-AUC ([17]; measured here: PEO4 Z-AUC)
-0.367: Z-AUC [17, 21]
inactive: Z-AUC [17] -0.878

Cc1cccc(/C=C/c2ccccc2)n1
active: Potency [3] 4.11 µM
inactive: Potency [18] | outcome [1] | outcome [2] | Potency [19] | Potency [6] | outcome [7] | Potency [8] | outcome [9] | outcome [10] | max response [20] 6.48% | outcome [14] | Potency [16]

O=Nc1c(-c2c(O)[nH]c3ccccc23)[nH]c2ccccc12
inactive: outcome [1] | Potency [4] | outcome [7] | outcome [9] | max response [20] 1.55% | Potency [12] | Potency [13] | outcome [15]
active: Potency [18] 6.31 µM and 7.52 µM | Potency [6] 11.2 µM | Potency [8] 10.7 µM | Potency [11] 10.3 µM | Potency [16] 11.2 µM

S=C(Nc1ccccc1)Nc1nccs1
inactive: Potency [18] | outcome [2] | Potency [4] | outcome [5] | Potency [19] | outcome [7] | Potency [8] | outcome [10] | outcome [14] | outcome [15]
active: Potency [3] 20.6 µM | Potency [6] 11.2 µM | Potency [20] 1.58 µM

CCc1ccc(/C=C2/SC(=S)NC2=O)cc1
active: Potency [8] 15.1 µM
inactive: outcome [1] | Potency [3] | Potency [4] | outcome [5] | Potency [6] | outcome [7] | outcome [9] | outcome [10] | Potency [11] | max response [20] 30.7% | Potency [12] | Potency [13] | outcome [15] | Potency [16] | Z-AUC [17] 0.0868
0.677: Z-AUC [17, 21]
0.763: Z-AUC ([17]; measured here: PEO4 Z-AUC)
